Test system: cpb
Experiment: MAPPIT interaction score (arbitrary units); higher = stronger binary interaction signal, active = hit call of the paper
Details: MAPPIT configuration: N-C; pair source set: Lit-BM-16;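 active = MAPPIT score above the 99th percentile of random reference set scores in the same batch; inactive = at or below it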
Procedure: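 MAPPIT in HEK293T cells: Drosophila bait and prey ORFs (from the FlyBi ORF collection) were co-transfected in quadruplicate, with two wells stimulated by erythropoietin. Interaction-dependent JAK-STAT activation was read out with a STAT-responsive firefly luciferase reporter. Positive calls use the 99th percentile of random reference set (RRS) scores within each batch […]. Batches Dvs01 and Dvs02 used the N-N configuration and Dvs04 the N-C configuration. Pairs come from FlyBi screens, CuraGen, DPiM, Finley Y2H, Lit-BM-16, Lit-BS-16 and RRS.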
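Further: HEK293T cells with Epo stimulation, STAT-responsive firefly luciferase reporter, fold induction versus unstimulated cells divided by the larger fold induction of two negative controls lacking either bait or prey.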

cpa, sequence (chain, as listed by the source): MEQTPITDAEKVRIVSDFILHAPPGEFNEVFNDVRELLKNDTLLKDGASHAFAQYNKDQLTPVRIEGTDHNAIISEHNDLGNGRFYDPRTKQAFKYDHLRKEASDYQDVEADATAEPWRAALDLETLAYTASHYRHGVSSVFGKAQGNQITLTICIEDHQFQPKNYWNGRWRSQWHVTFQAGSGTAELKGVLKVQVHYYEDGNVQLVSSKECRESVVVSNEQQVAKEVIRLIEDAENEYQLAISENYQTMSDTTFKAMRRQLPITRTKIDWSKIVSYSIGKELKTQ

Substance	MAPPIT interaction score
cpa	4.39 (active)

Same assay, conditions: MAPPIT configuration: N-N; pair source set: Lit-BM-16

Substance	MAPPIT interaction score
cpa	6.04 (active)

Reference: the supplement of paper PMC10105736
